From PubChem BioAssay
Calls of active or inactive are those of the source.

Key:
[1] = binders of probe aFSTL3 on microarray, primary screen, stem cell growth factor project, biochemical, small-molecule microarray, fluorescence 635/667 (AID 1064); settings: higher = more signal;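 note: measures binding of the biotinylated anti-FSTL3 antibody to printed compounds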
[2] = binders from COS7 lysate, DM2A8 probe, primary screen, torsin A project, cell lysate, small-molecule microarray, fluorescence 635/667 (AID 1065); settings: higher = more signal, COS7 lysate expressing mutant human TOR1A
[3] = binders of probe aFGF2 on microarray, primary screen, stem cell growth factor project, biochemical, small-molecule microarray, fluorescence 635/667 (AID 1067); settings: higher = more signal;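 note: measures binding of biotinylated aFGF2 protein to printed compounds on slides; z-score merges feature fluorescence and signal-to-noise across triplicate slides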
[4] = binders of probe aFGF10 on microarray, primary screen, stem cell growth factor project, biochemical, small-molecule microarray, fluorescence 635/667 (AID 1071); settings: higher = more signal;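 note: score merges 667 nm spot intensity and signal to noise from triplicate slides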
[5] = biological target: Neurogenic locus notch homolog protein 2 (Homo sapiens) (UniProt Q04721); experiment: Notch2 binders on small-molecule microarrays, primary screen, biochemical, small-molecule microarray, 635 nm fluorescence, stem cell growth factors (AID 1073); settings: Notch2 binding, higher = more signal
Chain of Neurogenic locus notch homolog protein 2 (Homo sapiens) (Q04721 whole entry, looked up, canonical isoform): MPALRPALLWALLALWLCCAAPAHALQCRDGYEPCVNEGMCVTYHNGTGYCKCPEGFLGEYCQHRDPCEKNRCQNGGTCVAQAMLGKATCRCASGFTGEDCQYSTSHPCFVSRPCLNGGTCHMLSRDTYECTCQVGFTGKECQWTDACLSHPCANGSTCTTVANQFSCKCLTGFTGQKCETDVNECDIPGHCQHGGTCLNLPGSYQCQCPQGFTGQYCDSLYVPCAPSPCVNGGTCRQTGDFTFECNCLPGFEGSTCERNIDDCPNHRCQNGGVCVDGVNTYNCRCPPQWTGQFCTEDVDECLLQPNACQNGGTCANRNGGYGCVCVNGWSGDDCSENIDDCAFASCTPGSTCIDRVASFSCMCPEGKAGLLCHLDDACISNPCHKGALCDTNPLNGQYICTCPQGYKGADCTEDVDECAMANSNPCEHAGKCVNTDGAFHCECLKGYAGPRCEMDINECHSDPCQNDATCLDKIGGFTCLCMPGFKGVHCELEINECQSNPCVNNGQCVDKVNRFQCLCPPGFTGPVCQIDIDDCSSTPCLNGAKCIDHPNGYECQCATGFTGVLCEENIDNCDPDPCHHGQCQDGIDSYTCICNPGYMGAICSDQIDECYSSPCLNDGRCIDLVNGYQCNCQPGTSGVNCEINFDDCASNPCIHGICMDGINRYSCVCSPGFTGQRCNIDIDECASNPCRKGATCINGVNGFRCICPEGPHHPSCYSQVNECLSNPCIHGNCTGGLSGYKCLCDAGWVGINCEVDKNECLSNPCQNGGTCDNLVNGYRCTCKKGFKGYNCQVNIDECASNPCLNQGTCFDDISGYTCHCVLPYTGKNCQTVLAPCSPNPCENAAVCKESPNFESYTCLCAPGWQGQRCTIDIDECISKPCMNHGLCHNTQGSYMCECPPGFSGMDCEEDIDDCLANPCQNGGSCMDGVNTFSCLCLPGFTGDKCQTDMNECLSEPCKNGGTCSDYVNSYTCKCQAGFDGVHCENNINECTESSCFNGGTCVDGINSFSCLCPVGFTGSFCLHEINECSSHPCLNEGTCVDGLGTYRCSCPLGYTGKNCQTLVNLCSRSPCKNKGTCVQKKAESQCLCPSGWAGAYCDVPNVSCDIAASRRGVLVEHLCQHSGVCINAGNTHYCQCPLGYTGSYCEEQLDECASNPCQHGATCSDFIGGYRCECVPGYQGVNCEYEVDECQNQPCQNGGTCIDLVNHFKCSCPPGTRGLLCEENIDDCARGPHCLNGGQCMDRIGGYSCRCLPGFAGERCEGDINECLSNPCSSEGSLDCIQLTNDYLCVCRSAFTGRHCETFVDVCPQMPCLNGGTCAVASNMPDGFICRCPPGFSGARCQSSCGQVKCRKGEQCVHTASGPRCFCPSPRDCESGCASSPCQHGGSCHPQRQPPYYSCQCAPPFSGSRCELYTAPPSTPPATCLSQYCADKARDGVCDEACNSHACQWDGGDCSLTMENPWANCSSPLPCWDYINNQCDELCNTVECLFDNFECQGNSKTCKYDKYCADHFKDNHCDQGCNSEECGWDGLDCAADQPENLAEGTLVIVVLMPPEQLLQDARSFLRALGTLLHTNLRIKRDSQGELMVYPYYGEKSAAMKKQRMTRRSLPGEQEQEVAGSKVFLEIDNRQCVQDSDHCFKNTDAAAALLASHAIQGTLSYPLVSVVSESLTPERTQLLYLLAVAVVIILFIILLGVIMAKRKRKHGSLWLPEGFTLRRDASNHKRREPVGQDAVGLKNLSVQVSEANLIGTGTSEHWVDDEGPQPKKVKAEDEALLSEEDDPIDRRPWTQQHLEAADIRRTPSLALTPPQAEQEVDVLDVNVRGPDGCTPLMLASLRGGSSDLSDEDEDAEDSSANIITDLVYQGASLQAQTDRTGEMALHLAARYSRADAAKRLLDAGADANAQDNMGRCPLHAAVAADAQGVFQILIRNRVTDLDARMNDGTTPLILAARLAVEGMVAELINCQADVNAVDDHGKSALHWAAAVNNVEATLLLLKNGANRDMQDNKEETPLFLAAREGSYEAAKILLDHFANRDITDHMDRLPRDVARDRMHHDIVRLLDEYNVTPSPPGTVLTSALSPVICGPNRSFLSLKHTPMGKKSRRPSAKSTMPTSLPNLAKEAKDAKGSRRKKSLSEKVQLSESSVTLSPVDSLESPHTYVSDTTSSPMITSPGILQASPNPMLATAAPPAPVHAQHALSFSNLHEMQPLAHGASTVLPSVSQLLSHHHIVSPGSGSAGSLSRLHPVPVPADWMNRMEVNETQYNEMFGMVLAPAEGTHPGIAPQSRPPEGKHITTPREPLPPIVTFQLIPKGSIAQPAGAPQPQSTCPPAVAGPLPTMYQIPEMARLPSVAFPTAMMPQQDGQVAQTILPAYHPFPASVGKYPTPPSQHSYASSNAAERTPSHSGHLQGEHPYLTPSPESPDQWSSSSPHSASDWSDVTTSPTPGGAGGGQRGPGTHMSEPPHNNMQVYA

[6] = biological target: Pro-neuregulin-1, membrane-bound isoform (Homo sapiens) (UniProt Q02297); experiment: NRG1 binders on small-molecule microarrays, primary screen, psychiatric disease protein project, biochemical, small-molecule microarray, fluorescence 635/667 (AID 1075); settings: NRG1 binding, 635 nm fluorescence, higher = more signal;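 note: score combines 667 nm spot fluorescence with signal to noise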
Chain of Pro-neuregulin-1, membrane-bound isoform (Homo sapiens) (Q02297 whole entry, looked up, the tested form may be a part, canonical isoform): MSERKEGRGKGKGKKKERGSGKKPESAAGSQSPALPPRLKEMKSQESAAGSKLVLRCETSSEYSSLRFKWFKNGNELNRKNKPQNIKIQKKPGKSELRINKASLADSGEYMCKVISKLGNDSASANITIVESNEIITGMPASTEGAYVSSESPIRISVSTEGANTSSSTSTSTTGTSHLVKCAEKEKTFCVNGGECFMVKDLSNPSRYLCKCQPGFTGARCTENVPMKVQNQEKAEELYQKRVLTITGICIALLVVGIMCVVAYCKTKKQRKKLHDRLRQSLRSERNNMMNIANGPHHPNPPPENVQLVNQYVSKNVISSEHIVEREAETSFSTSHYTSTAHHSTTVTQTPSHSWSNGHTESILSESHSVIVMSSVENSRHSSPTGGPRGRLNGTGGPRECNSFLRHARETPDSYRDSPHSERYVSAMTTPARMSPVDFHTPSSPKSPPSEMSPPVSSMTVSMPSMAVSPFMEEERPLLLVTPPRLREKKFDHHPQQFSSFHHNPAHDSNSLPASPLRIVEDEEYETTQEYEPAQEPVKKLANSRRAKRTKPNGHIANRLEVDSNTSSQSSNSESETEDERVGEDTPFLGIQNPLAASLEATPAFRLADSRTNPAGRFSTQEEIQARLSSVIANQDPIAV

[7] = test system: Neuregulin-1 EGF-like domain; experiment: binders of neuregulin-1 EGF-like domain, primary screen, biochemical, small-molecule microarray, 635 nm fluorescence (AID 1081); settings: small-molecule microarray binding, higher = more signal;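 note: binding of the protein to compounds printed on small-molecule microarray slides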
[8] = FRG1 promoter luciferase signal modulators, primary screen, FRG1 inhibition for FSHD, cell-based, C2C12 myotubes, firefly/Renilla luciferase, luminescence (AID 1084); settings: higher = more signal, called active from +8 up or from −8 down
[9] = binders of probe aFST on microarray, primary screen, stem cell growth factor project, biochemical, small-molecule microarray, fluorescence 635/667 (AID 1086); settings: higher = more signal;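 note: score merges 667 nm fluorescence with signal-to-noise of each printed compound spot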
[10] = binders of probe aHhip on microarray, primary screen, stem cell growth factor project, biochemical, small-molecule microarray, fluorescence 635/667 (AID 1087); settings: higher = more signal;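 note: score merges spot fluorescence at 667nm with spot signal to noise ratio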

Structure (SMILES) | composite z-score [1] | composite z-score [2] | composite z-score [3] | composite z-score [4] | composite z-score [5] | composite z-score [6] | composite z-score [7] | z-score [8] | composite z-score [9] | composite z-score [10]
CCOC(=O)C1=C[C@@H](c2ccccc2)N(S(=O)(=O)c2ccc(C)cc2)[C@H]1c1ccc(OC)cc1 | 0.0896 | 0.733 | 0.479 | 0.848 | 1.61 | 1.02 | 1 | -2.76 (inactive) | 1.14 | 0.554
COc1ccc([Si](C)(C)[C@@H]2[C@@H](CCO)O[C@]3(C(=O)N(Cc4ccccc4)c4ccc(NC(=O)[C@H](C)O)cc43)[C@H]2C)cc1 | -0.441 | 0.383 | -0.0505 | 0.8 | 1.23 | 1.13 | 1.13 | -3.84 (inactive) | 0.559 | 0.162
CCOC(=O)C[C@H]1[C@H](OC(=O)c2ccccc2-c2ccccc2)[C@@H](NC(=O)c2ccc3ccccc3n2)c2cc(OCCCO)ccc2N1C(=O)Cc1ccc(OC)cc1 | 0.139 | 0.394 | -0.0715 | 0.158 | 0.383 | 0.336 | 0.028 | 0.63 (inactive) | 0.311 | -0.142
CC(CO)N1C(=O)[C@]2(C)C3C(=O)OCCC/C=C\[C@H]3OC23C=CCN(c2ccc(Cl)cc2)C(=O)[C@@H]13 (stereo not given in full) | -0.167 | -0.258 | -0.19 | 0.0755 | -0.27 | -0.639 | 1.25 | -0.906 (inactive) | -0.456 | -0.266
[N-]=[N+]=Nc1ccccc1C[C@@]1(C(=O)NCCN2CCOCC2)N=C(c2ccc(OCCCO)cc2)O[C@@H]1c1ccccc1N=[N+]=[N-] | 0.59 | 0.639 | -0.167 | 1.28 | 1.04 | 1.69 | 1.29 | -2.04 (inactive) | 0.98 | 0.122
CO[C@H]1O[C@H](CO)[C@@H](OC(=O)Nc2ccc(Br)cc2)[C@@H]2OC(=O)[C@@H](Cc3ccccc3)C/C=C/C[C@H](Cc3ccccc3)C(=O)O[C@@H]12 | -0.159 | 1.01 | -0.07 | 0.79 | 1.15 | 1.25 | 1.09 | 0.147 (inactive) | 0.0279 | -0.0645
COc1ccc(C(=O)Nc2ccc(CN3C(=O)[C@]4(O[C@H](CC(=O)N5Cc6ccccc6C[C@H]5CO)[C@@H]([Si](C)(C)c5ccc(OC)cc5)[C@@H]4C)c4ccccc43)cc2)cc1 | -0.402 | 0.716 | -0.0785 | 0.357 | 0.397 | 1.48 | 0.95 | -1.89 (inactive) | 0.0491 | -0.0618
[N-]=[N+]=Nc1ccccc1[C@@H]1OC(c2ccc(OCCCO)cc2)=N[C@]1(Cc1ccccc1)C(=O)O | -0.0974 | 0.396 | -0.0178 | 0.366 | 0.828 | 1.42 | 1.22 | 0.235 (inactive) | 1.39 | -0.126
CCOC(=O)C=Cc1cccc(C)c1O | -0.071 | -0.232 | -0.0348 | -0.0154 | 0.177 | 0.306 | -0.155 | 1.5 (inactive) | -0.488 | -0.236
COCCCNC(=O)[C@@]1(Sc2ccc(C)cc2)CC(=O)N(C2Cc3ccccc3C2)[C@@H]1c1ccc(CO)cc1 | 0.667 | -1.94 | -0.16 | -0.459 | -1.12 | 1.47 | 1.32 | -1.11 (inactive) | -0.213 | -0.164
O=c1cccc(-c2ccc([N+](=O)[O-])cc2)o1 | -0.164 | -0.0642 | 0.0008 | 0.287 | 0.698 | -0.283 | 0.348 | -0.0029 (inactive) | -0.192 | -0.0263
OCCCC1=CC(c2ccc(CN3CCCC3)cc2)N(Cc2cc3c(cc2Br)OCO3)CC1 (stereo not given) | 0.492 | 0.52 | -0.135 | -0.373 | -0.108 | -0.384 | 0.748 | -0.0594 (inactive) | 0.47 | -0.0237
CCCC[C@@H]1C[C@H]1[C@@H](NC(=O)c1cccs1)c1ccccc1C(F)(F)F | 0.015 | 0.871 | 0.326 | 0.256 | 0.803 | 1.8 | 1.1 | -0.0362 (inactive) | -0.517 | -0.115
NC(=O)[C@H]1[C@@H]2C(=O)O[C@@H](c3ccccc3)[C@@H](c3ccccc3)N2[C@@H](c2ccc(OCCO)cc2)[C@]12C(=O)Nc1ccc(C#CCCO)cc12 | 0.127 | 0.685 | -0.0524 | 0.715 | 0.874 | 0.874 | 1.02 | 1.7 (inactive) | 0.232 | -0.275
CC(C)C[C@@H]1NC(=O)[C@@H]2C[C@H](C(=O)NCCCCCCN)[C@H](c3cccc(OCCO)c3)N2C1=O | 0.0713 | -0.262 | 0.107 | 0.655 | 0.928 | 1.98 | 1.44 | 1.32 (inactive) | 0.819 | -0.121
CCCNC(=O)[C@@]1(Sc2ccc(C)cc2)CC(=O)N(C2Cc3ccccc3C2)[C@@H]1c1ccc(CO)cc1I | 0.427 | 0.31 | -0.103 | 0.0119 | -0.445 | 0.917 | 1.01 | -0.653 (inactive) | -0.227 | 0.0505
CC(=O)N1CC2(CC2)CC1c1ccccc1 (stereo not given) | 0.392 | 1.04 | -0.14 | 0.242 | 0.437 | 0.163 | 0.413 | 2.2 (inactive) | 0.661 | 0.533
CC(C)C(CO)N1C(=O)[C@@H]2C3C(=O)OCCC/C=C\[C@H]3OC23C=CCN(c2ccc4ccccc4c2)C(=O)[C@@H]13 (stereo not given in full) | -0.08 | -0.623 | -0.076 | -0.12 | -1 | 0.99 | 1.48 | 0.759 (inactive) | -0.412 | 0.176
C=C[C@H](C)[C@H](OC(=O)Nc1ccc(SC)cc1)c1ccc(OCCO)cc1 | -0.0439 | 1.18 | -0.1 | 0.406 | -0.34 | 0.745 | 1.15 | 4.38 (inactive) | 0.0319 | 0.0972
CCCC=C(CCC)[C@@H](NP(=O)(c1ccccc1)c1ccccc1)c1ccc(-c2ccccc2)cc1 | 0.0517 | 0.887 | 0.112 | 0.704 | 1.57 | 1.19 | 1.14 | -2.1 (inactive) | 1.14 | 0.172
C=CC[C@]1(C(=O)N2CCCCC2)N=C(c2ccc(OCCCO)cc2)O[C@H]1c1ccccc1CN=[N+]=[N-] | -0.25 | 0.516 | 0.238 | 0.546 | 1.42 | 1.17 | 1.24 | -1.08 (inactive) | 0.907 | -0.0699
